DT40 TDP1 no CPT – qHTS for Inhibitors of human tyrosyl-DNA phosphodiesterase 1 (TDP1): qHTS in cells in absence of CPT; DT40 Tdp1-/- hTDP1 cells, no CPT, ATP luminescence, 48 h; Potency, µM (highest dose often 46.2 µM), for the others: at the highest dose activity change, negative = growth inhibition, usual class: inhibitors; 15% of 420,000 active; AID 686978, 2013; further: potency means the concentration at half of the fitted maximal effect; nearly all actives have a fitted effect of over 55% in size
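DT40 Tdp1-/-;hTDP1 cells, no CPT (DMSO vehicle only), 400 cells/well; compounds pin-transferred; ≥48 hr, 37 °C; CellTiter-Glo 30 min RT dark, luminescence read.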
HT1080 IDH1KD tx – HT-1080 IDH1 knockdown cell toxicity (counter line); AID 686971; 2% of 360,000 active; HT-1080 IDH1 knockdown viability, ATP luminescence, 48 h; Potency, µM (series often up to 46.1 µM), without a hit: at the top dose activity, negative = toxicity, hits mostly cytotoxic;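 further: potency means the concentration at half of the fitted maximal effect; 0% = DMSO wells and -100% = cell-free medium wells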
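After a 2 h attachment period, IDH1KD HT-1080 cells took pin-transferred compound for 48 h at 37 °C; ATP-based luminescence after 10 min room-temperature reagent incubation reported viability.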
HT1080-NT tox – kills 2HG-producing HT-1080-NT fibrosarcoma cells. HT-1080-NT fibrosarcoma viability, CellTiter-Glo ATP luminescence, 48 h. 1.6% of 360,000 active. Potency, µM (series often up to 46.1 µM), for inactives: top-dose activity, negative = less viability, usual class: cytotoxic;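 further: NT is the 2HG producing partner of a matched IDH1 knockdown line; potency means the concentration at half of the fitted maximal effect; 0% = DMSO-treated cells and -100% = media-only wells without cells; nearly all actives have a fitted effect of over 55% in size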
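Viability of the 2HG-overproducing fibrosarcoma line after 48 hours of compound exposure at 37 degrees C was determined by luminescence with CellTiter-Glo, and concentration-effect curves were then fitted and categorized.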
ELG1 repair inh – ELG1-dependent DNA repair inhibition | HEK293T ELG1-luciferase reporter, luminescence, 16 h; DNA damage induced by 5-fluorouridine | Potency, µM (series often up to 46.1 µM), for the others: at the top dose activity change, negative = inhibition, most hits filed as inhibitors | 2.3% of 330,000 active | AID 504467; further: potency means the concentration at half of the fitted maximal effect; nearly all actives have a fitted effect of over 55% in size
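Cells (2,000 per well) received 5-fluorouridine plus test compound or DMSO and were incubated 16 hr at 37 °C, 5% CO2. Luciferase activity was read by luminescence 30 min after ONE-Glo addition; signal suppression marked inhibition of damage-induced ELG1 function.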
TDP1 cell CPT – DT40-hTDP1 cell growth loss with CPT; chicken DT40 Tdp1-/-;hTDP1 cells + 20 nM CPT, ATP luminescence, 48 h; Potency, µM (doses to about 46.2 µM), inactives show at the top dose activity change, negative = growth inhibition, usual class: inhibitors; 12% of 420,000 active; AID 686979; further: potency means the concentration at half of the fitted maximal effect; nearly all actives have a fitted effect of over 55% in size
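Chicken DT40 Tdp1-/- cells stably complemented with human TDP1 were seeded at 400 cells/well in medium containing 20 nM camptothecin, exposed to pin-transferred compounds, and grown at 37 °C for at least 48 hr. Viability was read as ATP luminescence.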
IL-1B inflam inh – inflammasome signaling inhibition, IL-1 beta readout; 4.7% of 360,000 active; activity change, % at 57.5 µM; THP-1 LPS/ATP IL-1B secretion, AlphaLISA, 16 h; stronger effect = lower value; in the data active means activity change below about -50%; inconclusive means mostly about -30% to -49%
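Secreted IL-1B measured by AlphaLISA bead assay after 16 h compound exposure of THP-1 cells; compounds (final up to 57.5 uM) added 1 h before LPS (250 ng/mL) and ATP (1.25 mM) stimulation; lower signal means less secretion.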
Starred values were filed as active, the others as inactive; i = inactive; ? = inconclusive; . = no result given; ! = repeats disagree. Only some compounds are listed: those with a hit (about 19% of all), similar ones and a draw of the others. Unless noted, the call rests on the fitted dose curve; in most records, active means well fitted curve in the direction sought with a large enough effect; inconclusive means small, poorly fitted or top-dose-only effect, or another doubt; inactive means no such curve, though single readings can be large; an effect the other way counts as inactive or inconclusive. Unless noted, on the % scale 0 is the no-effect control and ±100 the full control effect.

SMILES	DT40 TDP1 no CPT	HT1080 IDH1KD tx	HT1080-NT tox	ELG1 repair inh	TDP1 cell CPT	IL-1B inflam inh
Cc1ccc(S(=O)(=O)N2CCOCC2)cc1C(=O)OCc1nnc(-c2ccccc2)o1	?	0%	-5%	-2%	?	30
Oc1ccccc1/C=N/NC(=S)NC1CC2C=CC1C2 (stereo not drawn)	1.6µM*	?	?	?	1.8µM*	-100*
O=C(NCCCN1CCC(Cc2ccccc2)CC1)c1ccc(CS(=O)c2ccccc2Cl)o1 (stereo not drawn)	21µM*	-24%	?	.	23µM*	-23
c1ccc(CNc2nc(Oc3ccncc3)c3sccc3n2)cc1	-14%	0%	19%	.	-23%	17
COc1ccccc1CN1CCCC2(CCN(C(=O)c3ccco3)CC2)C1	-1%	.	.	.	6%	.
CC(CC(=O)Nc1ccccc1)NCCCN1CCCC1=O (stereo not drawn)	-22%	16%	9%	?	2%	18
CCc1ccc(NC(=O)[C@H](C)NC(=O)C2CCN(C(=O)[C@@H](N)C(C)C)CC2)cc1	-2%	3%	1%	0%	-1%	0
C[C@@H](C(=O)CC(=O)OC(C)(C)C)[C@@H](O)c1c(F)cccc1Cl	-6%	5%	12%	13%	-7%	7
CC(C)NC(=O)C1(C)CCN1C/C=C/c1ccccc1 (stereo not drawn)	?	16%	13%	.	?	21
NS(=O)(=O)c1ccc(NC(=S)Nc2ccc(C(=O)N3CCCCC3)cc2)cc1	-29%	8%	2%	-18%	-6%	26
CCOc1cccc(C2C=C(c3ccc4c(c3)OCO4)NC(c3ccc(Cl)cc3)N2)c1O (stereo not drawn)	13µM*	.	.	.	10µM*	.
C=CCN(c1ccccc1OC)S(=O)(=O)c1cccc(C(=O)Nc2nnc(C3CC3)s2)c1	1%	-16%	0%	-28%	21%	2
CC(=O)c1c(C)n(-c2ccc(Cl)cc2)c2ccc(OC(=O)COc3ccccc3)cc12	-15%	.	.	.	-22%	.
Cc1cc(Cl)c(OCCOCCN2CCC(C)CC2)c(Br)c1	16µM*	-1%	-3%	10%	23µM*	-57*
CCCC1NC(=O)c2cc3ccccc3cc2-n2c1nc1cc(Cl)ccc1c2=O (stereo not drawn)	?	-2%	-2%	.	?	22
COc1cc(-c2noc(-c3ccc(NCCc4ccccc4)c([N+](=O)[O-])c3)n2)cc(OC)c1OC	4.1µM*	.	.	.	5.2µM*	.
C/C(=N\NC(=S)NC(C)C)c1ccc(Cl)s1	5.8µM*	-18%	-1%	-2%	15µM*	-9
O=C(Cn1c(=O)n(Cc2ccccc2)c(=O)c2sc3ccccc3c21)Nc1ccc(F)cc1	15µM*	.	.	.	15µM*	.
CC1=C(C(=O)Nc2cccnc2)C(c2ccc(Cl)cc2)n2nc(SCc3ccccc3)nc2N1 (stereo not drawn)	-8%	.	.	.	-16%	.
Cc1cccc(NC(=O)c2sc3nc(C)nc(N4CCOCC4)c3c2C)c1	?	3%	1%	.	-29%	?
CC(C)(C)OC(=O)N1CCC(NC(=O)c2[nH]cnc2C(=O)Nc2ccc(Br)cc2F)CC1	18µM*	11%	10%	.	21µM*	2
Cc1cc(C(C)(C)C)cc(C)c1C[n+]1ccc2ccccc2c1	0.23µM*	?	?	?	0.41µM*	-52*
O=C1c2ccccc2-c2onc3ccc(Oc4ccccc4)c1c23	2.6µM*	4.1µM*	-13%	?	3.3µM*	-25
COc1ccc(/C=C/C(=O)O)cc1	?	-2%	-3%	9%	9%	5
Cc1cc(C)cc(-n2ncc3c2CCCC3NC(=O)CCN2CCCC2=O)c1 (stereo not drawn)	-3%	10%	6%	1%	1%	i
SMILES	DT40 TDP1 no CPT	HT1080 IDH1KD tx	HT1080-NT tox	ELG1 repair inh	TDP1 cell CPT	IL-1B inflam inh
COc1cc(C)cc2oc(=O)c(CC(=O)NCCc3ccc(Cl)cc3)c(C)c12	-26%	.	.	.	-27%	.
CCNc1nc(NC(C)C)nc(SCCOC(=O)c2ccccc2)n1	?	-8%	-7%	2%	15µM*	14
CC1CN(C)CCC1OC(=O)c1ccccc1 (stereo not drawn)	19%	-3%	-1%	3%	1%	-12
C=CCn1c(=O)[nH]c2cc(C(=O)N3CCN(c4cccc(Cl)c4)CC3)ccc2c1=O	7.3µM*	-1%	-1%	?	9.2µM*	-3
O=C(NC(Cc1nn[nH]n1)C(=O)OCc1ccccc1)OCc1ccccc1 (stereo not drawn)	-20%	-3%	-10%	.	6%	7
CN(C)/C=N/c1ncn(-c2ncc(C(F)(F)F)cc2Cl)n1	-5%	-1%	4%	?	25%	-5
O=C(/C=C/c1ccc(F)cc1)Nc1cccc(S(=O)(=O)N2CCOCC2)c1	?	-27%	-15%	?	?	-58*
Cc1c(Cl)cccc1NC(=O)CSc1ncnc2c1sc1ccccc12	-2%	.	.	.	-20%	.
C=CCNC(=S)N(C1CCCCC1)C1CCCCC1	23µM*	-2%	16%	2%	?	0
CN1CCN(NC(=O)c2ccc(F)cc2)CC1	-3%	-6%	-4%	0%	-9%	6
CCc1ccccc1NC(=O)Cn1cc(S(=O)(=O)N2CCCC2)c(S(=O)(=O)N2CCCC2)c1	7%	.	.	.	0%	.
Cc1cc(Cl)ccc1OCC(O)CNCCc1ccc(S(N)(=O)=O)cc1 (stereo not drawn)	15µM*	-12%	-11%	-12%	?	-5
Cc1cc(=O)oc2c(N)nccc12	?	-16%	-25%	.	?	-105*
CSc1cccc(NC(=O)C2CCN(S(=O)(=O)c3ccc4[nH]c5c(c4c3)CCCCC5)CC2)c1	21µM*	.	.	.	?	.
O=C(C=Cc1cccc(O)c1)c1ccccc1O	15µM*	?	?	.	?	-93*
CC1CC2C3CC(F)C4=CC(=O)C=C[C@@]4(C)[C@@]3(F)C(O)C[C@]2(C)[C@]1(O)C(=O)COC(=O)C(C)(C)C (stereo partly drawn)	?	.	.	.	0%	.
Cc1ccc(N(CC(O)Cn2nc(C)cc2C)S(=O)(=O)c2ccc3ccccc3c2)cc1 (stereo not drawn)	18µM*	-2%	-9%	?	?	?
